65 compounds from ChEMBL document CHEMBL3988442, “University of Dundee, Small-Polar-MMV Screening Library” (2021) can be followed below.

About 13,000 (27%) of roughly 48,000 compounds showed an effect of 50% or more. This is one part of the list.

The test system of the assay is Wolbachia pipientis. Nature of the assay: Anti-Wolbachia Cell-Based Screen. As to conditions: 5 µM. The format is functional. On the set-up: scale not given: in the data most compounds retested in dose-response had high values.
For `Cc1ccc(C)c(N2CCN(CC3(O)CCNC3)CC2)c1` (stereo not given), the “Percent Effect” value is listed as -4.262%.

As to `Cn1cnc2c1CCN(CCOc1ccc3c(c1)CCC(=O)N3)C2`, the “Percent Effect” value is on record as -6.768%.

`CS(=O)(=O)CC(=O)N1C[C@H]2CCC[C@@]2(COCc2ccncc2)C1.O=C(O)C(F)(F)F`: the “Percent Effect” value was determined as 108.3%.

With `Cn1ncc2c1C(COCC1CC1)CN(Cc1ccsc1)C2` (stereo not given), the “Percent Effect” value is listed as 99.94%.

Take `Cc1nn(CC(C)C)c(N(C)C)c1CNCCCNS(C)(=O)=O`: the “Percent Effect” value is listed as 11.35%.

Turning to `OCc1cc2ccccc2nc1NCC1CC1`, the “Percent Effect” value was 2.516%.

For the compound `Cc1ccc(C(=O)Nc2nnc(C(C)C)s2)c(-n2cnnn2)c1C`, the “Percent Effect” value is 110.4%.

For `Cc1ncc(CN(C)C(=O)Nc2cccc(N3CCOC3=O)c2)s1`, the “Percent Effect” value is recorded as -2.518%.

Consider `O=C(O)C(F)(F)F.O=C1N(c2ccsc2)CCC12CCCN(CC1CC1)C2` (stereo not given), for which the “Percent Effect” value was 0.74%.

Turning to `CC1CN(Cc2nccn2C)CCN1c1ccc2nncn2n1` (stereo not given), the “Percent Effect” value is reported as 2.712%.

`CC(C)(C)C(O)CN1CCN(Cc2ccc(C#N)cc2)CC1` (stereo not given): the “Percent Effect” value is listed as 1.533%.

Take `CNc1cnc(CC2COCCN(Cc3ccccc3)C2)cn1` (stereo not given): the “Percent Effect” value was found to be 100%.

Turning to `CCc1cc(N2CCC(n3cc(C(=O)NCC(C)C)nn3)CC2)ncn1`, the “Percent Effect” value is on record as -7.159%.

Turning to `Cc1nc(Oc2ccccc2F)sc1C(=O)O`, the “Percent Effect” value worked out at 91.89%.

In the case of `Cc1ccc(CNc2ccn(CCC(N)=O)n2)c(Br)c1`, the “Percent Effect” value was -13.88%.

Consider `Cc1ccc(NC(=O)N2CCN(C(=O)CC3CCCC3)CC2)s1`, for which the “Percent Effect” value is on record as -2.154%.

`CNc1nc(C(=O)NCc2cccnc2N(C)C2CCCCC2)cs1`: the “Percent Effect” value was found to be 1.168%.

As for `O=C1NCC(c2ccc(Cl)cc2)Cc2[nH]c(CCN3CCOCC3)nc21` (stereo not given), the “Percent Effect” value amounted to 104.7%.

`CC1c2ncc(COCC3CCCC3)n2CCN1S(=O)(=O)N(C)C` (stereo not given): the “Percent Effect” value is on record as -21.16%.

`Cc1nc(-c2c(C)noc2C)cc(C2CCN(S(=O)(=O)N(C)C)CC2)n1`: the “Percent Effect” value was 103.8%.

On to `CCCNC(=O)C(C)Nc1ccc(OCC)cc1` (stereo not given) [PROPETAMIDE], for which the “Percent Effect” value was -10.93%.

With `Cc1cccc2c1nc1n2[C@@H](CNC(=O)c2ccccn2)COC1`, the “Percent Effect” value is recorded as -9.692%.

On to `CNc1nc(N2C[C@H](NC(=O)CCOC)[C@@H](C3CC3)C2)nc2c1CCC2`, for which the “Percent Effect” value is -18.85%.

Consider `O=C(O)C(F)(F)F.O=S(=O)(NC[C@]12COC[C@H]1CN(c1ncc(F)cn1)C2)C1CC1`, for which the “Percent Effect” value was determined as 7.707%.

As to `Fc1ccc(CN2CCCn3cnc(COCC4CC4)c3C2)cc1.O=C(O)C(F)(F)F`, the “Percent Effect” value was 3.17%.

On to `CCOCC(=O)NC(C)c1cc(C)ccc1C` (stereo not given), for which the “Percent Effect” value is reported as 4.424%.

In the case of `c1cc(-c2ccc3c(c2)CCC32CCNCC2)ccn1`, the “Percent Effect” value is on record as -7.075%.

In the case of `O=C(N[C@H]1CN(c2ccncc2)C[C@@H]1C1CC1)C1CCOCC1`, the “Percent Effect” value is recorded as 31.8%.

Regarding `CCS(=O)(=O)N1CCC2(CC1)CC1(CCN(CCOC)CC1)C(=O)N2C.O=C(O)C(F)(F)F`, the “Percent Effect” value is -5.19%.

`CCn1cc(-c2cc(C(F)F)n3nc(CCC(=O)O)nc3n2)cn1`: the “Percent Effect” value was 98.47%.

Turning to `COc1ccc(OC)c(C(O)CN2CCN(C3CCCC3)CC2)c1` (stereo not given), the “Percent Effect” value is on record as 3.384%.

`COCCN1CCCC(c2nccnc2Nc2nc(C)cs2)C1` (stereo not given): the “Percent Effect” value is recorded as 86.28%.

For `CCOc1cccc2c1OCC(C(=O)NS(=O)(=O)c1ccc(C)s1)=C2`, the “Percent Effect” value worked out at -6.763%.

For the compound `CCNC(=O)NC(C)(C)C(=O)NCc1cccc(N2CC=CC2)c1`, the “Percent Effect” value is listed as 1.796%.

Consider `CC(C)(C)C(O)CN1CCN(CC(=O)NC(C2CC2)C2CC2)CC1` (stereo not given), for which the “Percent Effect” value is 12.33%.

`Fc1ccc(-c2cc(NCCC3CCOC3)n3nccc3n2)cc1` (stereo not given): the “Percent Effect” value was determined as 40.16%.

Take `COCC(=O)N1CCC2(COCc3cnc(NCc4ccco4)nc32)C1` (stereo not given): the “Percent Effect” value is recorded as 94.68%.

Turning to `Cc1nc(-c2noc3ccc(C(=O)NCCN(C)C)cc23)co1`, the “Percent Effect” value stood at -5.984%.

On to `CSc1ccc(C(CC(=O)O)NC(=O)c2cc(C)on2)cc1` (stereo not given), for which the “Percent Effect” value is given as 6.189%.

With `O=C(c1cn(-c2ccc(F)cc2)nn1)N1CCCC(n2cccn2)C1` (stereo not given), the “Percent Effect” value was 123%.

As to `COc1ccc(SC(C)C(=O)N2CCC(O)CC2)cc1` (stereo not given), the “Percent Effect” value is recorded as 1.982%.

As to `CCC(O)CNC(=O)c1coc(COc2ccc3sc(C)nc3c2)n1` (stereo not given), the “Percent Effect” value is on record as 7.295%.

In the case of `Cc1noc(C)c1-c1cc(CC2CCN(C(=O)c3cc[nH]n3)C2)ncn1` (stereo not given), the “Percent Effect” value was determined as 98.42%.

As to `O=c1ccc(-c2ccccc2F)nn1CCN1CCCS1(=O)=O`, the “Percent Effect” value turned out to be -2.823%.

For the compound `CC(C)OCCCNC(=O)CS(=O)(=O)Cc1cccc(Cl)c1`, the “Percent Effect” value came to 109.4%.

Turning to `O=S(=O)(NCC1(O)CCCC1)c1ccccc1Br`, the “Percent Effect” value is reported as 2.398%.

Take `NC(=O)CN1CCC(C(=O)NCc2ccc3c(c2)OCCCO3)CC1`: the “Percent Effect” value amounted to -4.067%.

In the case of `CC(NC1(CNC(=O)CC2CCCC2)CCOCC1)c1ccccc1` (stereo not given), the “Percent Effect” value is -11.89%.

On to `Cc1occc1C(=O)N1CCC2(CC1)CC(c1cccnc1)C(=O)N2C` (stereo not given), for which the “Percent Effect” value is recorded as -9.568%.

For the compound `Cc1csc(C2CCCCN2C(=O)Cn2cncn2)n1` (stereo not given), the “Percent Effect” value is on record as -6.402%.

For the compound `CS(=O)(=O)c1ccc(NC(=O)CSC(F)(F)F)cn1`, the “Percent Effect” value was 0.5317%.

On to `COc1ccc(-c2noc(CN3CCc4cncnc4C3)n2)cc1`, for which the “Percent Effect” value is listed as -16.15%.

Regarding `CC(C)(C)C(=O)NCC(=O)NCC1CCCS1` (stereo not given), the “Percent Effect” value came to -13.47%.

With `O=C(c1[nH]nc(C2CC2)c1Cl)N1CCN(C2CC2)CC1`, the “Percent Effect” value was -10.68%.

Regarding `Cc1cnn(CCNCC(O)COc2ccc(Cl)cc2)c1` (stereo not given), the “Percent Effect” value stood at -10.6%.

Regarding `CCC[C@H]1CN(Cc2cscn2)C[C@@H]1NC(=O)C1(COC)CCC1`, the “Percent Effect” value is 6.083%.

With `Cc1nn(CCO)c(C)c1CNC1CCC(C)(C)c2ccccc21` (stereo not given), the “Percent Effect” value is -8.145%.

Turning to `CC(C)C(Sc1nccn1C1CC1)C(=O)NCc1cccnc1` (stereo not given), the “Percent Effect” value was determined as 93.78%.

For the compound `Cc1ccc(NC(=O)c2nc3c(s2)CCCN3C(C)C)cn1`, the “Percent Effect” value is given as 4.841%.

For the compound `Fc1ccc(CN2CCCN(Cc3cscn3)CC2)cc1`, the “Percent Effect” value amounted to -1.277%.

Regarding `Cc1ccc(CCN2CCCC23Cc2ccccc2CNC3=O)cc1` (stereo not given), the “Percent Effect” value is 109.3%.

As to `CC(C)[C@H](NS(C)(=O)=O)C(=O)NCc1cc(-c2ccco2)nn1C`, the “Percent Effect” value is 131.1%.

With `Cc1cc(=O)[nH]c(SC(C)C(=O)N2CCC(c3ncc[nH]3)CC2)n1` (stereo not given), the “Percent Effect” value is listed as -1.396%.

On to `COc1cccc(N2CCC(CNC(=O)CN3CSCC3=O)C2)c1` (stereo not given), for which the “Percent Effect” value is listed as -9.493%.

`Cc1nc(C(=O)NCc2ccccn2)cc(C2CCCN2)n1` (stereo not given): the “Percent Effect” value was 186.5%.
